Assay outcomes (PubChem)
The list is not random: actives were taken first. Their share in the collection is about 19%.
TDP1 cell CPT: DT40-hTDP1 cell growth loss with CPT; chicken DT40 Tdp1-/-;hTDP1 cells + 20 nM CPT, ATP luminescence, 48 h; Potency, µM (doses to about 46.2 µM), usual class: inhibitors; 420,000 compounds, 12% hits; AID 686979; note: nearly all actives have a fitted effect of over 55% in size
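Chicken DT40 Tdp1-/- cells complemented with human TDP1, 400 cells/well, exposed to compounds plus 20 nM camptothecin for at least 48 h at 37 C; viability read as ATP content by CellTiter-Glo luminescence.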
KB-3-1 tox: kills parental KB-3-1 adenocarcinoma cells | KB-3-1 viability, CellTiter-Glo ATP luminescence, 72 h | Potency, µM (titrated, usually from 46.1 µM), usual class: cytotoxic | 400,000 compounds, 1.4% hits | AID 1347075; note: nearly all actives have a fitted effect of over 60% in size
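Cytotoxicity measured as CellTiter-Glo luminescence after 72 h at 37 C. Compound titrations were pinned onto drug-naive KB-3-1 parental adenocarcinoma cells grown in DMEM with 10% FBS, and normalized data fitted to concentration-response curves.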
HT1080 IDH1KD tx: kills HT-1080 cells with IDH1 knockdown. Potency, µM (series often up to 46.1 µM), most hits filed as cytotoxic. HT-1080 IDH1 knockdown viability, ATP luminescence, 48 h. 360,000 compounds, 2% hits. AID 686971
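Luminescent ATP read-out (CellTiter-Glo, 10 min at room temperature) after 48 h compound exposure at 37 °C gave viability of IDH1-knockdown HT-1080 cells. Activity was normalised to DMSO and cell-free wells, then fitted as concentration-response curves.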
DT40 TDP1 no CPT: qHTS for Inhibitors of human tyrosyl-DNA phosphodiesterase 1 (TDP1): qHTS in cells in absence of CPT | AID 686978, 2013 | DT40 Tdp1-/- hTDP1 cells, no CPT, ATP luminescence, 48 h | 420,000 compounds, 15% hits | Potency, µM (highest dose often 46.2 µM), most hits filed as inhibitors; note: nearly all actives have a fitted effect of over 55% in size
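No-CPT arm: Tdp1-/-;hTDP1 DT40 cells (400/well) plus compounds, incubated ≥48 hr at 37 °C. Readout CellTiter-Glo luminescence.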
HT1080NT lethal: kills 2HG-producing HT-1080-NT fibrosarcoma cells; HT-1080-NT fibrosarcoma viability, CellTiter-Glo ATP luminescence, 48 h; Potency, µM (series often up to 46.1 µM), usual class: cytotoxic; 360,000 compounds, 1.6% hits; AID 686970;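 note: NT is the 2HG producing partner of a matched IDH1 knockdown line; nearly all actives have a fitted effect of over 55% in size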
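Fibrosarcoma NT cells, 750 per well in 5% FBS RPMI, were exposed to compound for 48 hours. Viability: CellTiter-Glo luminescence.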
KB-V1 cytotox: kills drug-selected multidrug resistant KB-V1 cells; 400,000 compounds, 3.4% hits; KB-V1 MDR cells viability, CellTiter-Glo, 72 h; Potency, µM (doses to about 46.1 µM), actives largely listed as cytotoxic; note: nearly all actives have a fitted effect of over 60% in size
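Following 72 h at 37 degrees C with compound, KB-V1 cell viability was read by CellTiter-Glo luminescence, medium being phenol-red-free DMEM plus 10% FBS; concentration-response parameters came from normalized, curve-fitted qHTS data.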
A number is an active result. Calls come from the whole dose curve; as a rule, active = well fitted curve in the direction sought with a large enough effect; inconclusive = small, poorly fitted or top-dose-only effect, or another doubt; inactive = no such curve, though single readings can be large; an effect the other way counts as inactive or inconclusive.

How did O=C(Nc1ccc(Cl)cn1)C1CCN(c2ncnc3c2nc2n3CCCCC2)CC1 do in these assays?
TDP1 cell CPT: inconclusive; KB-3-1 tox: inconclusive; HT1080 IDH1KD tx: inconclusive; DT40 TDP1 no CPT: 16.4µM; HT1080NT lethal: inconclusive; KB-V1 cytotox: 20.6µM

How did COC(=O)Cn1c(=NC(=O)c2ccc3c(c2)OCCO3)sc2ccccc21 do in these assays?
TDP1 cell CPT: inactive; DT40 TDP1 no CPT: inactive

How did O=C(O)COc1ccccc1/C=N/NC(=O)CN1CCN(Cc2ccc(Cl)cc2)CC1 do in these assays?
TDP1 cell CPT: inactive; KB-3-1 tox: inactive; HT1080 IDH1KD tx: inactive; DT40 TDP1 no CPT: inactive; HT1080NT lethal: inactive; KB-V1 cytotox: inconclusive

Results for COc1ccc(C(=O)NCCc2nnc3n2CCN(CC2CC=CCC2)CC3)cc1 (stereo not drawn) ?
TDP1 cell CPT: inactive; DT40 TDP1 no CPT: inactive

How did CCOC(=O)c1c([N+](=O)[O-])c(C)[nH]c(=O)c1C#N do in these assays?
TDP1 cell CPT: inactive; KB-3-1 tox: inactive; HT1080 IDH1KD tx: inactive; DT40 TDP1 no CPT: inactive; HT1080NT lethal: inactive; KB-V1 cytotox: inactive

Results for O=C(O)C1C2C=CC(C3CC23)C1C(=O)N1CCc2ccccc21 (stereo not drawn) ?
TDP1 cell CPT: inactive; KB-3-1 tox: inactive; HT1080 IDH1KD tx: inactive; DT40 TDP1 no CPT: inactive; HT1080NT lethal: inactive; KB-V1 cytotox: inactive

What do the screens show for `CCc1ccc(-c2cn3c(n2)sc2cc(C(=O)NC4CCCCCC4)ccc23)cc1`?
TDP1 cell CPT: 12µM; DT40 TDP1 no CPT: 10µM

Results for O=S(=O)(/N=C(/Sc1ccccc1)c1ccccc1)c1ccccc1 ?
TDP1 cell CPT: 8.2µM; KB-3-1 tox: inactive; HT1080 IDH1KD tx: inactive; DT40 TDP1 no CPT: 15µM; HT1080NT lethal: inactive; KB-V1 cytotox: inactive

What do the screens show for `c1ccc(CN2CCC3CC2c2ccc(N4CCOCC4)cc23)cc1` (stereo not drawn)?
TDP1 cell CPT: inactive; KB-3-1 tox: inactive; HT1080 IDH1KD tx: inactive; DT40 TDP1 no CPT: inactive; HT1080NT lethal: inactive; KB-V1 cytotox: inactive

What do the screens show for `O=C(COc1cccc2ccccc12)N/N=C/c1ccc(Sc2nc3ccccc3s2)o1`?
TDP1 cell CPT: inconclusive; KB-3-1 tox: inactive; HT1080 IDH1KD tx: inactive; DT40 TDP1 no CPT: 20.6µM; HT1080NT lethal: inactive; KB-V1 cytotox: inactive

Results for O=C(NCCN1C(=O)S/C(=C\c2ccccc2Cl)C1=O)C1=COCCO1 ?
TDP1 cell CPT: 7.3µM; KB-3-1 tox: inconclusive; HT1080 IDH1KD tx: inactive; DT40 TDP1 no CPT: 6.5µM; HT1080NT lethal: inactive; KB-V1 cytotox: inconclusive

What do the screens show for `Fc1ccccc1-c1nc(N2CCCCC2)c2ccccc2n1`?
TDP1 cell CPT: inconclusive; KB-3-1 tox: inconclusive; HT1080 IDH1KD tx: inactive; DT40 TDP1 no CPT: inconclusive; HT1080NT lethal: inactive; KB-V1 cytotox: 13µM

How did O=C(/C=C/c1ccc([N+](=O)[O-])cc1)NCc1ccccn1 do in these assays?
TDP1 cell CPT: inconclusive; KB-3-1 tox: inactive; HT1080 IDH1KD tx: inactive; DT40 TDP1 no CPT: inactive; HT1080NT lethal: inactive; KB-V1 cytotox: inactive

Results for COc1ccc(NC(=O)c2cc(C3CCCCN3C(=O)OCCF)on2)c(C)c1 (stereo not drawn) ?
TDP1 cell CPT: inconclusive; KB-3-1 tox: inactive; HT1080 IDH1KD tx: inactive; DT40 TDP1 no CPT: inconclusive; HT1080NT lethal: inactive; KB-V1 cytotox: inactive

How did COc1cc2c(cc1OC)CN(C1CCC(C(C)(C)C)CC1)CC2 (stereo not drawn) do in these assays?
TDP1 cell CPT: inconclusive; KB-3-1 tox: inconclusive; HT1080 IDH1KD tx: inactive; DT40 TDP1 no CPT: 20.6µM; HT1080NT lethal: inactive; KB-V1 cytotox: inactive

What do the screens show for `Cc1cc(C(=O)N(Cc2nnc(-c3ccc(Cl)cc3)o2)C(C)C)c2ccccc2n1`?
TDP1 cell CPT: inconclusive; KB-3-1 tox: inactive; HT1080 IDH1KD tx: inactive; DT40 TDP1 no CPT: 14.6µM; HT1080NT lethal: inactive; KB-V1 cytotox: inactive

What do the screens show for `CC(=O)C1=CCC(c2cccc3ccccc23)N(S(=O)(=O)c2ccc(C)cc2)C1` (stereo not drawn)?
TDP1 cell CPT: inconclusive; KB-3-1 tox: inconclusive; HT1080 IDH1KD tx: inconclusive; DT40 TDP1 no CPT: 18µM; HT1080NT lethal: inconclusive; KB-V1 cytotox: 10µM

Results for Cc1cc(N2CCOCC2)nc2ccc(NC(=O)CCC(=O)N3CCN(c4ccccc4F)CC3)cc12 ?
TDP1 cell CPT: inconclusive; KB-3-1 tox: inactive; HT1080 IDH1KD tx: inactive; DT40 TDP1 no CPT: 15µM; HT1080NT lethal: inconclusive; KB-V1 cytotox: inconclusive

How did O=[N+]([O-])c1ccc(NN=C2CC3CCC2C3)c([N+](=O)[O-])c1 (stereo not drawn) do in these assays?
TDP1 cell CPT: 18µM; KB-3-1 tox: inactive; HT1080 IDH1KD tx: inactive; DT40 TDP1 no CPT: 16µM; HT1080NT lethal: inactive; KB-V1 cytotox: inactive

How did O=[N+]([O-])c1ccc2nc(-c3ccccc3)[nH]c2c1 do in these assays?
TDP1 cell CPT: inconclusive; KB-3-1 tox: inactive; HT1080 IDH1KD tx: inactive; DT40 TDP1 no CPT: inconclusive; HT1080NT lethal: inactive; KB-V1 cytotox: inactive

Results for C[C@H]1CN([C@@H](C)CO)C(=O)c2cc(-c3cccc(C#N)c3)cnc2O[C@H]1CN(C)C(=O)c1ccccn1 ?
TDP1 cell CPT: inactive; KB-3-1 tox: inactive; HT1080 IDH1KD tx: inactive; DT40 TDP1 no CPT: inconclusive; HT1080NT lethal: inactive; KB-V1 cytotox: inactive

How did CCC(C)(Oc1ccc(C2(c3ccc(OC(C)(CC)C(=O)O)cc3)CCCCC2)cc1)C(=O)O (stereo not drawn) do in these assays?
TDP1 cell CPT: inactive; DT40 TDP1 no CPT: inactive

What do the screens show for `COc1cccc(NC(=O)C2CCCN(c3ncnc4onc(C)c34)C2)c1` (stereo not drawn)?
TDP1 cell CPT: 20.6µM; KB-3-1 tox: inactive; DT40 TDP1 no CPT: 20.6µM; KB-V1 cytotox: inconclusive

Results for O=S1(=O)c2ccccc2N(Cc2ccccc2Cl)c2ccccc21 ?
TDP1 cell CPT: inconclusive; KB-3-1 tox: inactive; DT40 TDP1 no CPT: inconclusive; KB-V1 cytotox: inactive

Results for COCCn1c(=O)c(-c2cc(F)cc(F)c2)nc2cnc(OCc3ccccc3)nc21 ?
TDP1 cell CPT: inactive; DT40 TDP1 no CPT: inactive
